Results filed as inconclusive are left out. Activity calls are given as the source filed them. Calls come from the whole dose curve; as a rule, active = well fitted cell-killing curve with a large enough effect; inconclusive = small, poorly fitted or top-dose-only effect, or effect the other way; inactive = no such curve, though single readings can be large or run the other way.
test: Quantitative High-Throughput drug screen in 47 multiple myeloma cell lines against the NCATS MIPE library collection: XG1_PLB cell viability assay (AID 1919866); details: CellTiter-Glo ATP, 48 h; series mostly up to 45.8 µM; viability: at the top concentration; note: nearly all actives have a fitted effect of over 35% in size
Excerpt: PI: Beverly A. Mock Ph.D.
Laboratory of Cancer Biology and Genetics,
Center for Cancer Research, National Cancer Institute,
National Institute of Health, Bethesda, Maryland
Drug resistance and disease progression are common in multiple myeloma (MM) patients, underscoring the need for new therapeutic combinations. […] We hypothesized that effective combinations would reduce MYC expression and enhance p16 activity. […] These preclinical data identify potentially useful drug combinations for evaluation in drug-resistant MM and reveal potential mechanisms of combined drug sensitivity.
Described herein is the primary MIPE qHTS used to cherrypick compounds. Validated compounds were then further tested for potential synergistic activiy.
[1] Peat TJ, Gaikwad SM, Dubois W, Gyabaah-Kessie N, Zhang S, Gorjifard S, Phyo Z, Andres M, Hughitt VK, Simpson RM, Miller MA, Girvin AT, Taylor A, Williams D, D'Antonio N, Zhang Y, Rajagopalan A, Flietner E, Wilson K, Zhang X, Shinn P, Klumpp-Thomas C, McKnight C, Itkin Z, Chen L, Kazandijian D, Zhang J, Michalowski AM, Simmons JK, Keats J, Thomas CJ, Mock BA. Drug combinations identified by high-throughput screening promote cell cycle transition and upregulate Smad pathways in myeloma. Cancer Lett. 2023 Aug 1;568:216284. doi: 10.1016/j.canlet.2023.216284. Epub 2023 Jun 24. PMID: 37356470; PMCID: PMC10408729.
SEQUENCE No. (e.g., 1, 2, 3, etc.); […] (e.g., Cells, Incubation, Reagent, etc.); VALUE and DESCRIPTION.
1; Cells; 5 uL; white, solid bottom 1536-well Greiner assay plate.
2; Compounds; 23 nL; Kalypsis pin tool (Wako USA) equipped with a 1536-well pin head to transfer to the assay plates.
3; Incubation; 48 hours; 37C incubation.
4; Reagent;5uL; CellTiter Glo (Promega).
5; Detector; 425V; Luminescence; Viewlux PerkinElmer.
NOTES (numbers refer to Sequence numbers above)
1. The cell-based screening methods employed in this study were like those previously published. Briefly, the corresponding myeloma cell lines were screened in 1,536-well plates with 500 cells, 5-uL per well for inhibition of cell viability (assessed by measuring ATP levels with CellTiterGlo).
2. NCATS MIPE 4.0 library of approved and investigational drugs were added using the Kalypsis pin tool. Wells treated with DMSO only for 100% viability and media only for 0% viability were used as controls.
3. The assay plates were covered and incubated for 48 hours in a 37C, 5% CO2 incubator with controlled humidity.
4. After 48 hours, CellTilter-GloTM luminescent substrate mix (Promega) reagent was added to the assay plate and plates we incubated for 5 min at room temperature.
5. Signal was measured as median relative luminescence units on a ViewLux (PerkinElmer) multiplate reader.
[1] Heske CM, Davis MI, Baumgart JT, Wilson K, Gormally MV, Chen L, Zhang X, Ceribelli M, Duveau DY, Guha R, Ferrer M, Arnaldez FI, Ji J, Tran HL, Zhang Y, Mendoza A, Helman LJ, Thomas CJ. Matrix Screen Identifies Synergistic Combination of PARP Inhibitors and Nicotinamide Phosphoribosyltransferase (NAMPT) Inhibitors in Ewing Sarcoma. Clin Cancer Res. 2017 Dec 1;23(23):7301-7311. doi: 10.1158/1078-0432.CCR-17-1121. Epub 2017 Sep 12. PMID: 28899971; PMCID: PMC6636827.
Potency is the fitted concentration of half-maximal effect.

Structure (SMILES)	Potency	viability
Cc1ccc(-c2ncn(-c3ccc(Nc4nccc(-c5cccc(N6CCOCC6)c5)n4)cc3)n2)cn1	93.5 nM (active)	–
CC1(O)CC(c2nc(-c3ccc4ccc(-c5ccccc5)nc4c3)c3c(N)nccn23)C1 (stereo not given)	5900 nM (active)	–
CC(=O)Nc1nc(C)c(-c2ccc(Cl)c(S(=O)(=O)NCCO)c2)s1	1660 nM (active)	–
O=C(O)Cn1nnc(-c2cc(N3CCC(Oc4cc(F)ccc4Br)CC3)no2)n1	–	105% (inactive)
C=CC(=O)Nc1cc2c(Nc3ccc(F)c(Cl)c3)ncnc2cc1OCCCN1CCOCC1	2640 nM (active)	–
COc1cc2c(NC3CCN(C(C)C)CC3)nc(C3CCCCC3)nc2cc1OCCCN1CCCC1	4690 nM (active)	–
Cc1nc(Nc2n[nH]c3c2CN(C(=O)N[C@H](CN(C)C)c2ccccc2)C3(C)C)c2sccc2n1	296 nM (active)	–
CC(C)c1cc(-c2n[nH]c(=O)n2-c2ccc3c(ccn3C)c2)c(O)cc1O	29.6 nM (active)	–
Cc1cc(Nc2ncnc3ccc(-c4ccc(CNCCS(C)(=O)=O)o4)cc23)ccc1Oc1ccn2ncnc2c1	6620 nM (active)	–
COc1cc2c(Oc3ccc4[nH]c(C)cc4c3F)ncnc2cc1OCCCN1CCCC1	3320 nM (active)	–
CC(=O)SC[C@@H](C)C(=O)N1CCC[C@H]1C(=O)N[C@@H](Cc1ccccc1)C(=O)O	–	112% (inactive)
CC1(C)OC2=C(C(=O)c3ccccc3C2=O)[C@H](NCc2ccccc2)[C@H]1O	1480 nM (active)	–
CC(=O)Nc1sc2c(c1-c1nc3ccccc3s1)CNC2	14800 nM (active)	–
Nc1nc(Nc2ccc(S(N)(=O)=O)cc2)nn1C(=O)c1c(F)cccc1F	2350 nM (active)	–
COc1cc2ncnc(Nc3ccc(F)c(Cl)c3)c2cc1NC(=O)C=CCN1CCCCC1	4180 nM (active)	–
CNC(=O)c1cc(Oc2ccc(NC(=O)Nc3cc(C(C)(C)C)nn3-c3ccc4ncccc4c3)c(F)c2)ccn1	7430 nM (active)	–
COc1cc2ncn(-c3cc(OCc4ccccc4C(F)(F)F)c(C(N)=O)s3)c2cc1OC	209 nM (active)	–
CCOc1cc2ncc(C#N)c(Nc3ccc(F)c(Cl)c3)c2cc1NC(=O)C=CCN(C)C	10500 nM (active)	–
O=C(O)c1ccc2c(c1)nc(Nc1cccc(Cl)c1)c1ccncc12	4180 nM (active)	–
Nc1ncnc2c1c(-c1cnc3[nH]ccc3c1)nn2C1CCCC1	209 nM (active)	–

Structure (SMILES)	Potency	viability
CN[C@H]1CCc2cc(OC)c(OC)c(OC)c2-c2ccc(OC)c(=O)cc21	–	24.2% (inactive)
CC=C1NC(=O)[C@H]2CSSCCC=C[C@H](CC(=O)N[C@H](C(C)C)C(=O)N2)OC(=O)[C@H](C(C)C)NC1=O	26.4 nM (active)	–
Nc1ncnc2c1c(-c1cccc(OCc3ccccc3)c1)cn2C1CC(CN2CCCC2)C1 (stereo not given)	8330 nM (active)	–
COc1ccc(-c2cc3c(C)nc(N)nc3n(C3CCC(OCCO)CC3)c2=O)cn1 (stereo not given)	18.7 nM (active)	–
O=C(c1ccc(Nc2nccc(-c3cc4ccccc4s3)n2)cc1)N1CCC(N2CCCC2)CC1	4690 nM (active)	–
Clc1cccc(-c2nnnn2Cc2cccnc2)c1Cl	18700 nM (active)	–
Cc1ccc(C(=O)Nc2ccc(CN3CCN(C)CC3)c(C(F)(F)F)c2)cc1C#Cc1cnc2cccnn12	1320 nM (active)	–
CCCCN1CCC(CNC(=O)c2c3n(c4ccccc24)CCCO3)CC1	743 nM (active)	–
Cc1c(CN2CCN(S(C)(=O)=O)CC2)sc2c(N3CCOCC3)nc(-c3cnc(N)nc3)nc12	46.9 nM (active)	–
O=C1CCC[C@@H]2[C@H]3CCC[N+]4([O-])CCC[C@@H](CN12)[C@@H]34 (stereo not given in full)	–	100% (inactive)
Cn1cncc1[C@@](N)(c1ccc(Cl)cc1)c1ccc2c(c1)c(-c1cccc(Cl)c1)cc(=O)n2C	332 nM (active)	–
CNC(=O)c1ccccc1Nc1nc(Nc2ccc(N3CCOCC3)cc2OC)ncc1Cl	6620 nM (active)	–
C[C@@H]1CN(CC(=O)Nc2ccc3c(c2)Cc2cccc(-c4cc(=O)cc(N5CCOCC5)o4)c2S3)C[C@H](C)O1	5900 nM (active)	–
O=C(O)CCCc1c[nH]c2ccccc12	–	115% (inactive)
CC(C)C[C@H](NC(=O)CNC(=O)c1cc(Cl)ccc1Cl)B(O)O	46.9 nM (active)	–
Cc1cc(Nc2cc(CN3CCOCC3)c3nc(C)c(Cc4ccc(Cl)cc4F)n3n2)n[nH]1	833 nM (active)	–
COC(=O)[C@]12CCC(C)(C)C[C@@H]1[C@@H]1C(=O)C=C3[C@@]4(C)C=C(C#N)C(=O)C(C)(C)[C@@H]4CC[C@@]3(C)[C@]1(C)CC2	166 nM (active)	–
O=C(Nc1nc2cccc(-c3ccc(CN4CCS(=O)(=O)CC4)cc3)n2n1)C1CC1	14800 nM (active)	–
O=C(NCCS(=O)(=O)c1ccc(C(F)(F)F)cn1)c1ccc(Cl)cc1	–	104% (inactive)
c1ccc2c(CCNc3ccc(Nc4ccncc4)cc3)c[nH]c2c1	20900 nM (active)	–
